S2 tox: reduces viability in counter-screen for ATXN expression inhibitors; hit rate 0.49% among 400,000; Potency, µM (titrated, usually from 56.7 µM), usual class: cytotoxic; S2 cells (HEK-293 line with an ATXN2-luciferase reporter) viability, CellTiter-Fluor protease fluorescence, 24 h; also: nearly all actives have a fitted effect of over 40% in size
HT1080 IDH1KD tx: HT-1080 IDH1 knockdown cell toxicity (counter line). hit rate 2% among 360,000. HT-1080 IDH1 knockdown viability, ATP luminescence, 48 h. AID 686971. Potency, µM (doses to about 46.1 µM), for inactives: top-dose activity, negative = toxicity, hits mostly cytotoxic;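 also: 0% = DMSO wells and -100% = cell-free medium wells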
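% activity derives from luminescence (CellTiter-Glo), normalised to DMSO and no-cell wells. HT-1080-IDH1KD cells, 750/well, had 48 h compound exposure at 37 °C.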
HT1080NT lethal: kills 2HG-producing HT-1080-NT fibrosarcoma cells; HT-1080-NT fibrosarcoma viability, CellTiter-Glo ATP luminescence, 48 h; Potency, µM (doses to about 46.1 µM), for inactives: top-dose activity, negative = less viability, hits mostly cytotoxic; hit rate 1.6% among 360,000; AID 686970;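 also: NT is the 2HG producing partner of a matched IDH1 knockdown line; 0% = DMSO-treated cells and -100% = media-only wells without cells; nearly all actives have a fitted effect of over 55% in size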
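Toxicity toward the 2HG-producing NT line was scored as %Activity, normalised to DMSO and no-cell wells, from CellTiter-Glo luminescence after 48 hours' treatment.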
ATXN2 expr inh: reduces ATXN2 reporter expression in HEK-293 cells. HEK-293 ATXN2-luciferase reporter, luminescence, 24 h. Potency, µM (top dose mostly 57 µM), inactives show at the highest dose activity change, negative = inhibition, hits mostly inhibitors. hit rate 0.72% among 360,000. AID 1745845; also: % is scaled to controls: 0 for no effect and ±100 for the full control effect; nearly all actives have a fitted effect of over 55% in size
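qHTS (up to 57 uM final) was run with 24 h compound exposure of reporter cells at 37 °C. Each well was multiplexed: SteadyGlo luminescence measured ATXN2-luciferase expression after a fluorogenic Gly-Phe-AFC viability readout (25 uM final).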
HepG2 tox: HepG2 cytotoxicity, counter-screen for TGF-b inhibitors; HepG2 CAGA-GFP viability, ATP luminescence, 18 h; hit rate 0.76% among 410,000; Potency, µM (titrated, usually from 46.1 µM), without a hit: at the top dose activity change, negative = cytotoxicity, hits mostly cytotoxic
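HepG2 CAGA-GFP cells (1000/well, DMEM with 1% FBS) received compound, then TGF-beta at 500 pg/mL final, and were incubated 18 hours at 37 degrees C. Viability was read by CellTiter-Glo luminescence. Media-only wells were set as complete cell-killing and DMSO as no toxicity.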
TGFb SMAD3 inh: blocks TGF-b signaling | HepG2 CAGA-GFP TGF-b/SMAD3 reporter, GFP fluorescence, 18 h; TGF-beta stimulated, 500 pg/mL final | Potency, µM (series often up to 46.1 µM), inactives show top-dose activity, negative = inhibition, most hits filed as inhibitors | hit rate 1.2% among 410,000 | AID 588855; also: % is scaled to controls: 0 for no effect and ±100 for the full control effect; nearly all actives have a fitted effect of over 65% in size
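First, reporter cells (HEPG2 CAGA-GFP) rested 2 h at 37 degrees C. Next, compounds were pinned in and TGF-beta added to 500 pg/mL final. After 18 h, GFP was imaged per cell and summed per well.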
The depositor's hits bear a star; i = inactive; u = inconclusive; x = no result given; ! = a repeat was not active. Shown are actives, neighbours in structure and some others; about 3.8% of the full set was active somewhere. Calls follow the shape of the dose curve; as a rule, active = well fitted curve in the direction sought with a large enough effect; inconclusive = small, poorly fitted or top-dose-only effect, or another doubt; inactive = no such curve, though single readings can be large; an effect the other way counts as inactive or inconclusive. Potency is read from the fitted curve at half-maximal effect.

SMILES	S2 tox	HT1080 IDH1KD tx	HT1080NT lethal	ATXN2 expr inh	HepG2 tox	TGFb SMAD3 inh
COc1ccc(S(=O)(=O)N(CC(=O)Nc2ccc(F)c(Cl)c2)c2ccc(C)cc2)cc1OC	u	x	x	-18.6%	-37.4%	-17.3%
O=C(Nc1nc2c(Cl)cccc2s1)c1ccc([N+](=O)[O-])o1	u	1.1%	-4.2%	u	-1.6%	-12.2%
Cc1ccc(CNC(=O)CCC(=O)N2CC3CCCN3c3ccccc32)cc1 (stereo not given)	x	x	x	x	-8.6%	u
C[C@@H]1CC(=O)NN=C1c1ccc(NN=C(C#N)C#N)cc1	25.1µM*	x	x	27.3µM*!	x	x
O=C1NC(Cc2ccc(O)cc2)c2nc3ccc(Br)cc3c(=O)n2-c2cc3ccccc3cc21 (stereo not given)	u	13µM*	16.4µM*	u	-35.6%	12.6µM*
NS(=O)(=O)c1ccc(CCNCc2cc(Cl)ccc2OCc2ccccc2)cc1	i	u	u	-34.8%	-69.2%	11.2µM*
CS(=O)(=O)c1ccc(C(=O)Nc2ccc(N3CCOCC3)cc2)c(Cl)c1	i	10.3%	12.3%	-6.4%	2.6%	8.2%
O=C(CCl)N=c1sccn1Cc1cccc2ccccc12	u	18.4µM*	u	0.0299µM*	-110.9%	u
CC(=O)Nc1cccc(-c2cnc(N)c(C(=O)c3cccnc3)n2)c1	u	-24.6%	-24.2%	u	-12.8%	10µM*
Cc1ccc2nsnc2c1NC(=O)c1ccc(-c2cc(Cl)ccc2Cl)o1	u	-27.0%	16.4µM*	u	-55.6%	u
COc1ccc(N(Cc2cccs2)C(=O)c2ccc(Br)o2)cc1	x	x	x	x	-4.2%	-50.1%
C[C@H]1CN([C@@H](C)CO)C(=O)c2cccc(NC(=O)Nc3ccc(C(F)(F)F)cc3)c2O[C@@H]1CN(C)Cc1ccc(Cl)c(Cl)c1	14.1µM*	u	u	0.0%	12.6µM*	u
Cc1ncc2c(c1CNS(=O)(=O)N(C)C)CCN(C(=O)c1[nH]c3ccc(Cl)cc3c1C)C2	i	x	x	x	x	x
Cc1cccc(C)c1Nc1sc(C(=O)c2ccccc2)c(N)c1C(=O)Nc1ccc(F)cc1	x	x	x	u	-56.9%	11.2µM*
COc1cc(OC)c2c(c1)C(=O)OC2c1cc(OC)c(OC)cc1C (stereo not given)	x	x	x	x	-2.5%	-16.9%
N#CC(C#N)=C1C=CC=CN1/C(=C\c1ccco1)C(=O)c1ccccc1	u	u	u	u	3.98µM*	2.24µM*
Cc1ccc(C(=O)N/C(=C/c2ccc(-c3ccc(Br)cc3)o2)C(=O)NC2CCS(=O)(=O)C2)cc1 (stereo not given)	i	-8.0%	-21.2%	-14.0%	-36.2%	-7.8%
Cc1ncc(CO)c(/C=N/NC(=O)c2cc3c(s2)CCCC3)c1O	i	2.59µM*	u	x	-1.8%	6.5%
Cc1ccc2nc(Cl)c3nnnn3c2c1	u	13µM*	-0.2%	u	6.31µM*	u
CCOCN(C(=O)Cn1c(COC)nc2ccccc21)c1c(C)cccc1CC	u	-1.3%	0.6%	0.8%	-30.5%	-21.9%
CCc1cc(=O)oc2cc3occ(-c4ccc(OC)c(F)c4)c3cc12	x	5.17µM*	5.17µM*	u	-44.3%	-51.7%
O=C(NCCN1Cc2ccccc2OC(c2ccccc2F)C1)c1ccco1 (stereo not given)	i	x	x	x	x	x
CCCOc1ccc(C(=O)C(CN2CCOCC2)c2ccccc2)cc1 (stereo not given)	u	16.4µM*	18.4µM*	20µM*	-91.5%	15.8µM*
CCOc1ccc(OCC(=O)Nc2cccc(S(=O)(=O)NC3=NCCC3)c2)cc1	i	-23.4%	-12.7%	-16.5%	-2.2%	-8.4%
CC1C(=O)N2CCCc3cc(NC(=O)C(=O)NCCCc4ccccc4)cc1c32 (stereo not given)	i	-19.2%	-8.1%	5.6%	-41.1%	-3.2%
SMILES	S2 tox	HT1080 IDH1KD tx	HT1080NT lethal	ATXN2 expr inh	HepG2 tox	TGFb SMAD3 inh
CN(C)CCOC(=O)C1(c2ccccc2)CCCC1	i	8.2%	-0.2%	4.6%	-3.0%	-12.1%
Cc1ccc(F)cc1NC(=O)COC(=O)c1ccc(S(C)(=O)=O)c([N+](=O)[O-])c1	x	x	x	x	-5.7%	-4.3%
O=C(N/N=C/c1ccc(Cl)cc1)c1n[nH]c2c1CCCC2	u	0.517µM*	0.411µM*	-17.3%	20.3%	u
CC1=C(C(=O)O)N2C(=O)[C@@H](NC(=O)[C@@H](N)c3ccccc3)[C@@H]2SC1	i	x	x	x	x	x
CCCCCCC(=O)N=Nc1c(O)[nH]c2ccc([N+](=O)[O-])cc12	i	15.2%	4.8%	8.0%	0.5%	10.1%
Cc1cc2nc(C3CCN(CC4COc5ccccc5O4)CC3)[nH]c2cc1C (stereo not given)	u	u	14.6µM*	u	-51.7%	u
Cc1ccc(S(=O)(=O)N/N=C\c2ccc([N+](=O)[O-])o2)cc1C	i	-0.4%	16.1%	-7.7%	6.2%	-26.2%
C#CCOCCOCCOCCNc1nc(N2CCN(C(=O)CCCCCCCCCCNC(=O)[C@H]([C@@H](C)CC)n3cc(CCCCCN)nn3)CC2)nc(N2CCN(C(=O)CCCCCCCCCCNC(=O)[C@@H]([C@H](C)O)n3cc(C)nn3)CC2)n1	15.8µM*	u	u	15.8µM*	-102.0%	u
Cc1nc(SC2CC(=O)N(c3cc(Cl)cc(Cl)c3)C2=O)nc2c1CCCC2 (stereo not given)	i	-22.9%	-18.8%	-2.8%	-7.1%	u
COc1ccc(-c2cc(C(F)(F)F)nc(S(=O)(=O)CCCC(=O)Nc3cc(C)on3)n2)cc1OC	u	20.6µM*	16.4µM*	u	-108.9%	u
